# The list is not random: actives were taken first. Their share in the collection is about 19%.
# DT40 TDP1 CPT: qHTS for Inhibitors of human tyrosyl-DNA phosphodiesterase 1 (TDP1): qHTS in cells in presence of CPT | chicken DT40 Tdp1-/-;hTDP1 cells + 20 nM CPT, ATP luminescence, 48 h | Potency, µM (doses to about 46.2 µM), for inactives: at the top dose activity change, negative = growth inhibition, hits mostly inhibitors | 420,000 tested, 12% active | AID 686979, 2013; note: potency is the fitted concentration of half-maximal effect; nearly all actives have a fitted effect of over 55% in size
#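 Cell growth measured by CellTiter-Glo luminescence after a minimum 48 h, 37 C compound exposure with 20 nM CPT in Tdp1-knockout DT40 cells stably expressing hTDP1, seeded 400/well; qHTS titration format.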
# IL1B secr inh: qHTS for Inhibitors of Inflammasome Signaling: IL-1-beta AlphaLISA Primary Screen; THP-1 LPS/ATP IL-1B secretion, AlphaLISA, 16 h; hits give low values; 360,000 tested, 4.7% active; activity change, % at 57.5 µM; in the data active = activity change below about -50%; inconclusive = mostly about -30% to -49%
#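 Secreted IL-1B measured by AlphaLISA bead assay after 16 h compound exposure of THP-1 cells; compounds (final up to 57.5 uM) added 1 h before LPS (250 ng/mL) and ATP (1.25 mM) stimulation; lower signal means less secretion.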
# DT40 TDP1 no CPT: qHTS for Inhibitors of human tyrosyl-DNA phosphodiesterase 1 (TDP1): qHTS in cells in absence of CPT; DT40 Tdp1-/- hTDP1 cells, no CPT, ATP luminescence, 48 h; Potency, µM (highest dose often 46.2 µM), for inactives: top-dose activity change, negative = growth inhibition, most hits filed as inhibitors; 420,000 tested, 15% active; AID 686978, 2013; note: potency is the fitted concentration of half-maximal effect; nearly all actives have a fitted effect of over 55% in size
#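 Compound effects on proliferation are scored in DT40 Tdp1-/-;hTDP1 cells in the absence of CPT. ATP levels (CellTiter-Glo luminescence) are recorded after a ≥48 hr, 37 °C incubation.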
# HT1080NT lethal: qHTS for induction of synthetic lethality in tumor cells producing 2HG: qHTS for the HT-1080-NT fibrosarcoma cell line; HT-1080-NT fibrosarcoma viability, CellTiter-Glo ATP luminescence, 48 h; Potency, µM (highest dose often 46.1 µM), for the others: top-dose activity, negative = less viability, usual class: cytotoxic; 360,000 tested, 1.6% active;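 note: NT is the 2HG producing partner of a matched IDH1 knockdown line; potency is the fitted concentration of half-maximal effect; 0% = DMSO-treated cells and -100% = media-only wells without cells; nearly all actives have a fitted effect of over 55% in size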
#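 Viability of the 2HG-overproducing fibrosarcoma line after 48 hours of compound exposure at 37 degrees C was determined by luminescence with CellTiter-Glo, and concentration-effect curves were then fitted and categorized.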
# uPA generation: qHTS for Inhibitors of Cell Surface uPA Generation | 330,000 tested, 0.31% active | cell surface uPA generation assay, qHTS | Potency, µM (top dose mostly 38.3 µM), inactives show at the highest dose activity change, negative = inhibition, actives largely listed as inhibitors; active = well fitted inhibition curve with a large enough effect; inconclusive = small, poorly fitted or top-dose-only effect; inactive = no such curve, though single readings can be large or run the other way; tested in mouse RAW 264.7 cells; note: potency is the fitted concentration of half-maximal effect; nearly all actives have a fitted effect of over 55% in size
# HT1080 IDH1KD tx: qHTS for induction of synthetic lethality in tumor cells producing 2HG: qHTS for the HT-1080-IDH1KD cell line. HT-1080 IDH1 knockdown viability, ATP luminescence, 48 h. Potency, µM (series often up to 46.1 µM), for the others: top-dose activity, negative = toxicity, usual class: cytotoxic. 360,000 tested, 2% active. AID 686971, 2013;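 note: potency is the fitted concentration of half-maximal effect; 0% = DMSO wells and -100% = cell-free medium wells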
#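 IDH1KD HT-1080 cells, 750/well, RPMI + 5% FBS; compound pinned after 2 h settling; 48 h, 37 °C; CellTiter-Glo luminescence; % activity normalised to DMSO and no-cell wells; curves fitted, classed by r2 and efficacy.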
# Active calls of the source: *; u = inconclusive; x = no result shown; ! = a repeat was not active. Unless noted, calls come from the whole dose curve; as a rule, active = well fitted curve in the direction sought with a large enough effect; inconclusive = small, poorly fitted or top-dose-only effect, or another doubt; inactive = no such curve, though single readings can be large; an effect the other way counts as inactive or inconclusive. Unless noted, % is set by controls: 0 for no effect and ±100 for the full control effect.
SMILES,DT40 TDP1 CPT,IL1B secr inh,DT40 TDP1 no CPT,HT1080NT lethal,uPA generation,HT1080 IDH1KD tx
ClCCN(CCCl)c1ccc(C=Nc2ccncc2)cc1,u,x,11.2µM*,x,x,x
CC(C)c1oc(=O)cc2c1[C@@H](O)[C@H]1OC(=O)[C@@]3(C)C[C@@H](O)[C@@H](O)[C@@]2(C)C13 (stereo not given in full),2.06µM*,-7.9,1.84µM*,u,2.24µM*,10.3µM*
CN(Cc1cccc(-c2ccncc2)c1)C(=O)Oc1ccccc1Cc1ccccc1,u,0.0,16.4µM*,18.4µM*,x,13µM*
NC(N)=Nc1ccc2[nH]c3c(c2c1)C[C@@]1(O)[C@H]2Cc4ccc(O)c5c4[C@@]1(CCN2CC1CC1)C3O5 (stereo not given in full),-6.5%,-19.7,-8.4%,11.7%,-6.3%,-5.9%
CC(=O)C1CCC2C3CCC4=CC(=O)CC[C@@]4(C)C3CC[C@]12C (stereo not given in full),13µM*,x,14.6µM*,x,x,x
O=C1Nc2ccc(Br)cc2C(c2ccc(Cl)cc2)=NC1O (stereo not given),2.9%,-4.2,-16.3%,-0.9%,9.3%,6.6%
CC(C)CN1C(=S)SC(C)(C)C1n1oc(=O)n(-c2ccc(Cl)cc2)c1=O (stereo not given),u,-26.4,-27.2%,u,-7.7%,u
C[C@H]1O[C@@H](O[C@H]2[C@@H](O)C[C@@H](O[C@H]3[C@@H](O)C[C@H](O[C@H]4CC[C@@]5(C)[C@H](CC[C@@H]6[C@@H]5CC[C@]5(C)[C@@H](C7=CC(=O)OC7)CC[C@]65O)C4)O[C@@H]3C)O[C@@H]2C)C[C@H](O)[C@@H]1O,0.316µM*,x,0.112µM*,x,x,x
CC(C)N1OC2CC1c1nc3ccccc3n1C2 (stereo not given),-17.3%,11.7,-8.6%,11.8%,11.3%,7.3%
O=C(c1c[nH]c2ccc(S(=O)(=O)N3CCOCC3)cc2c1=O)N1CCC2(CC1)OCCO2,-9.5%,8.6,-0.6%,21.7%,1.3%,14.9%
COC(=O)[C@@H]1C[C@@]1(C)[C@@H](NP(=O)(c1ccccc1)c1ccccc1)c1ccccc1,u,29.6,20.6µM*,-5.3%,-14.4%,7.3%
CN1CC=C(/C=C/c2ccc(-c3ccccc3)cc2)CC1,14.6µM*,u,11.6µM*,-17.4%,u,-12.9%
O=C1Nc2ccccc2C1Cc1nc2ccccc2c(=O)n1-c1ccccc1 (stereo not given),u,13.5,u,1.6%,-4.3%,0.3%
CN(C)c1ccc(C=C2C(=O)NC(=S)NC2=O)cc1,8.2µM*,-102.2*,16.4µM*,-24.1%,-0.3%,u
CO[C@H]1[C@@H](O)C[C@H](O[C@H]2[C@@H](O)C[C@H](O[C@H]3[C@@H](O)C[C@H](O[C@H]4CC[C@@]5(C)[C@H](CC[C@@H]6[C@@H]5C[C@@H](O)[C@]5(C)[C@@H](C7=CC(=O)OC7)CC[C@]65O)C4)O[C@@H]3C)O[C@@H]2C)O[C@@H]1C,0.531µM*,x,0.376µM*,x,x,x
CCOC(=O)[C@]12Cc3cc(Cl)ccc3[C@H]1N(C)C(=O)c1cc(OC)ccc12,23.1µM*,x,16.4µM*,u,x,u
COC(=O)C1=C(c2ccc(C(C)=O)cc2)C[C@@H]2CC[C@H]1N2C(=O)NCC1CC1,-7.4%,16.0,-10.3%,14.9%,6.6%,14.1%
CCc1ccc(C2=NN(CCC(=O)N3CCC4(CC3)OCCO4)C(=O)CC2)cc1,1.5%,-1.9,-23.5%,-8.3%,0.4%,-4.4%
CC(C)OP(=O)(Oc1ccc(C(O)C(Cl)(Cl)Cl)cc1)OC(C)C (stereo not given),u,8.1,18.4µM*,-6.3%,-8.8%,-3.1%
O=C(COc1ccc(Br)cc1)Nc1ccc(Cl)cc1C(=O)c1ccccc1,-3.1%,x,-14.9%,x,x,x
CC(C)NC(=O)Cn1cc(C(=O)c2ccccc2F)c2ccccc21,-24.6%,-7.8,-26.0%,-18.7%,2.0%,u
Cc1ccc(S(=O)(=O)N(C)C[C@@H]2Oc3ncc(Br)cc3C(=O)N([C@H](C)CO)C[C@@H]2C)cc1,u,-4.7,u,-3.9%,x,-7.8%
Cc1ccc(C=C2C(Cl)=C(Cl)C(Cl)=C2Cl)cc1,3.26µM*,-5.6,5.17µM*,-20.1%,-1.9%,0.0%
CN1CCN(Cc2cc(=O)n3ccsc3n2)CC1,-12.3%,18.8,2.5%,-5.7%,1.2%,1.1%
O=C(Nc1ccc2nc(-c3cccs3)c(-c3cccs3)nc2c1)N1CCCCC1,8.91µM*,x,11.2µM*,x,x,x
SMILES,DT40 TDP1 CPT,IL1B secr inh,DT40 TDP1 no CPT,HT1080NT lethal,uPA generation,HT1080 IDH1KD tx
CCc1cc(-c2cnnn2Cc2ccc3ccccc3c2)ccc1-c1cn(CC(C)C)nn1,25.9µM*,5.8,20.6µM*,3.6%,x,7.3%
O=c1c2ccccc2nc(-c2ccccc2)n1-c1ccccc1,u,8.3,8.2µM*,-4.0%,7.6%,0.2%
CCCC(C)(COC(N)=O)COC(N)=O,-12.3%,x,-7.8%,x,x,x
COc1ccc(/C=C/C2=CCN(C)CC2)cc1,-21.3%,-2.1,-22.2%,-5.4%,-0.8%,3.1%
CC[C@H](C)/C=C(C)/C=C/C1=CC2=C(Cl)C(=O)[C@@](C)(OC(C)=O)C(=O)C2=CO1,u,-12.7,u,23.6%,-11.6%,-3.2%
Cc1[nH]c2ccccc2c1CCNCc1cccnc1,3.0%,-4.9,-2.0%,11.3%,-0.6%,9.8%
CC(CN(C)C1CCN(C)CC1)c1ccccc1 (stereo not given),-8.8%,-12.3,1.6%,-6.3%,2.9%,-2.0%
ClCCN(CCCl)c1ccc(C=Nc2ccc(/C=C/c3ccncc3)cc2)cc1,12.6µM*,x,12.6µM*,x,x,x
O=C(CN1CCCCC1)c1ccccc1,-26.7%,x,-15.0%,x,x,x
c1ccc(Nc2ccc(Nc3ccccc3)cc2)cc1,u,-24.8,6.51µM*,-25.5%,6.31µM*,-14.4%
Cc1cccc(-n2c(-c3ccc([N+](=O)[O-])cc3)nc3ccccc3c2=O)c1,u,24.3,8.2µM*,-1.5%,-4.6%,-4.1%
C/C=C(/C)C(=O)OC1CC[C@]2(C)C3CCC4[C@]5(O)CC(O)[C@]6(O)C(CN7CC(C)CCC7[C@]6(C)O)[C@]5(O)C[C@@]42O[C@]13O (stereo not given in full),-2.6%,x,-6.1%,x,x,x
